Test results reported in PubChem BioAssay AID602208 (Johns Hopkins Ion Channel Center, 2012).
Potency and affinity values are given separately. Activity calls are given as the source filed them.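 Rule for the calls: active = average duplicate choline uptake below buffer control mean minus 3 SD, with a fitted dose curve; inactive = the rest.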

What follows are molecules tested against High affinity choline transporter 1 (Homo sapiens) (UniProt Q9GZV3) (assay: inhibitors of CHT choline uptake, dose response, cell-based, 3H-choline uptake, CHT LV-AA trafficking mutant, CRC (AID 602208)). Details: HEK293 CHT LV-AA cells.
Chain of High affinity choline transporter 1 (Homo sapiens) (Q9GZV3 whole entry, looked up): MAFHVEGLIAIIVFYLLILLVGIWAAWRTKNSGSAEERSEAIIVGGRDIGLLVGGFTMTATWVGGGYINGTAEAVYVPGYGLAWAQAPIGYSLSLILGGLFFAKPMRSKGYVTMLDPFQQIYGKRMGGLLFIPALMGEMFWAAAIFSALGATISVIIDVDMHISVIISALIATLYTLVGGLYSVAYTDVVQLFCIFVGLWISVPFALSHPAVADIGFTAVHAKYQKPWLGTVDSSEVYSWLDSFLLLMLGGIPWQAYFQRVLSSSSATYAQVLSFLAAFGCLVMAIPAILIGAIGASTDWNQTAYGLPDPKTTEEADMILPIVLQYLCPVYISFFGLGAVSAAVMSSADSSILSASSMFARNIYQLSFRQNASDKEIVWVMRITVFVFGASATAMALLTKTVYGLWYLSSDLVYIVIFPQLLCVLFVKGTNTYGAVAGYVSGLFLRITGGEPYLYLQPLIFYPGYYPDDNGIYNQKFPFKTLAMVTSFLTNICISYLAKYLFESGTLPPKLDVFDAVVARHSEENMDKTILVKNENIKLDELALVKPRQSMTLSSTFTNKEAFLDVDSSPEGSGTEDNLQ
In the case of `CCN(CC)S(=O)(=O)c1cc(C(=O)Nc2nncs2)c(Cl)cc1Cl`, the outcome is reported as “inactive”. In the case of `CCc1cccc(CC)c1NC(=O)c1cccc(S(=O)(=O)N2CCN(C)CC2)c1`, the outcome is reported as “inactive”. In the case of `Cc1cc(NS(=O)(=O)c2ccc(NC(=O)C(C)Oc3cccc(C)c3C)cc2)nc(C)n1` (configuration not stated), the outcome is reported as “inactive”. In the case of `COc1cc(NS(=O)(=O)c2ccc(NC(=O)c3ccc(Cl)cc3Cl)cc2)ncn1`, the outcome is reported as “inactive”. For `CC1CCCCC1NC(=O)c1cccc(S(=O)(=O)N2CCN(C)CC2)c1` (configuration not stated), the outcome was “inactive”. With `Cc1cc(C)c(C(=O)Nc2ccc(S(=O)(=O)Nc3ccccn3)cc2)c(C)c1` the outcome was “inactive”. With `Cc1cc(NS(=O)(=O)c2ccc(NC(=O)c3ccc(Cl)cc3Cl)cc2)no1` the outcome was “inactive”.
